Measured values published in PubChem BioAssay (EPA / NIEHS).
Where “and” joins values, the source holds several entries; their conditions need not be identical. Identical values can stand only once. Records with an inconclusive call do not appear. Calls of active or inactive are those of the source. Rule for the calls: active = hit-call score of the fitted dose curve at least 0.9, where 1 is the maximum; inconclusive = response in the unintended direction; inactive = score below 0.9.

target: Peroxisome proliferator-activated receptor gamma (Homo sapiens) (UniProt P37231); experiment: ATG_PPARg_TRANS: Attagene TRANS-FACTORIAL HepG2 Assay for human Peroxisome Proliferator-activated Receptor-gamma (PPARg) (AID 2283007)
Method: ATG_TRANS is a cell-based, multiplexed-readout assay that uses HepG2, a human liver cell line, with measurements taken at 24 hours after chemical dosing in a 24-well plate.ATG_PPARg_TRANS is one of 30 assay component(s) measured or calculated from the ATG_TRANS assay. It is designed to make measurements of mRNA induction, a form of inducible reporter, as detected with fluorescence intensity signals by Reverse transcription polymerase chain reaction (RT-PCR) and Capillary electrophoresis technology.Data from the assay component ATG_PPARg_TRANS was analyzed into 1 assay endpoint. This assay endpoint, ATG_PPARg_TRANS, was analyzed in the positive analysis fitting direction relative to DMSO as the negative control and baseline of activity. Using a type of inducible reporter, measures of mRNA for gain-of-signal activity can be used to understand the reporter gene at the transcription factor-level as they relate to the gene PPARG. Furthermore, this assay endpoint can be referred to as a primary readout, because this assay has produced multiple assay endpoints where this one serves a reporter gene function. To generalize the intended target to other relatable targets, this assay endpoint is annotated to the nuclear receptor intended target family, where the subfamily is non-steroidal.
Human liver HepG2 cells are transiently transfected with multiple reporter transcription units (MRTUs) in 6-well plates using FuGene 6 reagent (Roche; 3 ml FuGene/1 mg DNA). The MRTU constructs are regulated by a cis-regulating element (promoter). […] A major difference between the CIS and TRANS system is that in CIS activities of endogenous TFs are measured, whereas the TRANS assay evaluates changes in activities of exogenous, chimeric NR-Gal4 proteins. […] At the end of 24 hour incubation, total RNA was isolated using TriZol reagent (Invitrogen). The isolated RNA is then reverse-transcribed using oligo(dT) primer and Mo-MLV reverse transcriptase (Invitrogen) with DNAse I (Ambion) treatment for 30 min. The one-tenth of the produced cDNA was amplified by PCR using Taq DNA polymerase (Invitrogen) and two reporter sequence-specific primers. The PCR products were fluorescently labeled by primer extension with 6-arboxyfluorescein (6-FAM) 5'-labeled reporter sequence-specific primer (2 min at 95 C, 20 s at 68 C and 10 min at 72 C) and these products were digested with 5U of HpaI (New England Biolabs) for 2h at 37 C. The fragments were purified using Qiaquick PCR columns (Qiagen), analyzed on an ABI 3130xL genetic analyzer (Applied Biosystems) with peak positions identified by using a set of X-rhodamine (ROX)-labeled MapMarker1000 molecular weight standards (BioVentures). The raw capillary electrophoresis data was processed using Attagraph software (Attagene).

Chain of Peroxisome proliferator-activated receptor gamma (Homo sapiens) (P37231 whole entry, looked up): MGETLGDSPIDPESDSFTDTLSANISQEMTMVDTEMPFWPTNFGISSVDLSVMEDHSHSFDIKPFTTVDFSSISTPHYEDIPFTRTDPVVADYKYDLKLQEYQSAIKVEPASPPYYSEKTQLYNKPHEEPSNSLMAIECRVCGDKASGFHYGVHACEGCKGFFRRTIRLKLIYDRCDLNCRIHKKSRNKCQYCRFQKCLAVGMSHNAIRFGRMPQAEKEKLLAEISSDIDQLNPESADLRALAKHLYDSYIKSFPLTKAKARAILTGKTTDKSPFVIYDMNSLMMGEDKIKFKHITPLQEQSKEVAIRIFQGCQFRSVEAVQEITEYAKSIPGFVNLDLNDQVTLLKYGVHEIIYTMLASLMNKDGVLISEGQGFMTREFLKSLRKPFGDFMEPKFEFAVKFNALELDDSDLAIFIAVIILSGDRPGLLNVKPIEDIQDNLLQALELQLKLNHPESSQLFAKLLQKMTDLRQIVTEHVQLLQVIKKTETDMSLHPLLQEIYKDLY

SMILES	AC50	outcome
O=C(NS(=O)(=O)/C=C/c1cccs1)c1ccc(F)cc1Br	21.6 µM (active)	
O=C(N[C@@H](c1ccccc1)[C@@H]1CCCCN1)c1cccc(C(F)(F)F)c1Cl		inactive
O=C1NC(=O)C(c2ccccc2)(c2ccccc2)N1		inactive
CN(C)C(=O)NC1(c2ccccc2)CCN(CCC[C@]2(c3ccc(Cl)c(Cl)c3)CCCN(C(=O)c3ccccc3)C2)CC1	5.21 µM (active)	
CCOCCOCCO		inactive
Cc1cn([C@H]2C=C[C@@H](CO)O2)c(=O)[nH]c1=O		inactive
COC(=O)[C@H]1[C@H]2C[C@@H]3c4[nH]c5cc(OC)ccc5c4CCN3C[C@H]2C[C@@H](OC(=O)c2cc(OC)c(OC)c(OC)c2)[C@@H]1OC		inactive
NC(=Nc1ccccc1)Nc1ccccc1		inactive
CC(=O)O[C@]1(C(C)=O)CC[C@H]2[C@@H]3C=C(Cl)C4=CC(=O)[C@@H]5C[C@@H]5[C@]4(C)[C@H]3CC[C@@]21C		inactive
CCC(C)N(C)C(=O)c1cc2ccccc2c(-c2ccccc2Cl)n1 (stereo not given)		inactive
Oc1ccc(O)cc1		inactive
CC(C)COC(=O)CCCCC(=O)OCC(C)C		inactive
CS(=O)(=O)c1ccc([C@@H](C[C@H]2CCC(=O)C2)C(=O)Nc2cnccn2)cc1Cl		inactive
CC(=O)OC1CC(C)OC(C)O1 (stereo not given)		inactive
O=[Si]=O		inactive
Cc1ccc(C(C)(C)C)c(O)c1		inactive
O=C(O)c1cccnc1		inactive
C#CC(O)C(CC)CCCC (stereo not given)	59.2 µM (active)	
O=Cc1ccccc1C=O		inactive
CCCCCCC(CCCCCCCCCCC(=O)OCC(COC(C)=O)OC(C)=O)OC(C)=O (stereo not given)	50 µM (active)	

SMILES	AC50	outcome
CCCCCCC(C=O)=Cc1ccccc1	27.4 µM (active) and 6.91 µM (active)	
CCN(CC)CCOc1ccc(C(=C(Cl)c2ccccc2)c2ccccc2)cc1		inactive
CC(COCC(C)OC(=O)c1ccccc1)OC(=O)c1ccccc1 (stereo not given)		inactive
Nc1nc(=S)c2[nH]cnc2[nH]1		inactive
COc1ccc(C(=O)Nc2nc3ccccc3c(NCc3ccccc3)c2C#N)cc1	1.45 µM (active)	
C=CCCCCCCCCCCCC		inactive
CCCCCCCCCCCCCCCCO		inactive
O=C1CCCCC1		inactive
CSc1ccc(Oc2ccc(S(N)(=O)=O)cc2CN(C)C)cc1C		inactive
CC1=C(C)S(=O)(=O)CCS1(=O)=O	77.8 µM (active)	
C/C=C/C=C/C(=O)O		inactive
NCCOCCOCCN		inactive
CCCCCCCCCCCCCCOS(=O)(=O)O	11.1 µM (active)	
CO[C@@H]1COCC[C@@H]1N[C@@H]1CC[C@@](C(=O)N2CCc3ncc(C(F)(F)F)cc3C2)(C(C)C)C1		inactive
CCCCc1nc2cccnc2n1Cc1ccc(-c2ccccc2-c2nnn[nH]2)cc1	4.39 µM (active)	
CC(=O)S[C@H](C(=O)N[C@H]1Cc2ccccc2[C@H]2CCC[C@@H](C(=O)O)N2C1=O)C(C)C		inactive
CCc1nc(N)nc(N)c1-c1ccc(Cl)cc1		inactive
S=c1[nH]c2ccccc2s1	9.31 µM (active)	
Oc1ccccc1O		inactive
OCC(CO)n1cnc(-c2ccc(F)cc2)c1-c1ccnc(Oc2ccccc2)n1		inactive
